Measurements from the supplement of paper PMC9135407.
Where “and” joins values, the source holds several entries; their conditions need not be identical. Equal entries are not always repeated. Structures can show the parent of a compound that is named as a salt. The campaign covered roughly 5,800 compounds. About 620 (11%) showed activity. The full list was thinned out, with actives kept by preference. Values without a mark were called inactive.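 The calls were made as follows: active = score above a cut-off or among the top three wells of a plate; in these data no inactive exceeds 0.85.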

System: primary human hepatic stellate cells (donor 1)
Test: scaled lipid accumulation score (0 = DMSO-like, 1 = nortriptyline-like); higher = stronger HSC inactivation (lipid re-accumulation), active = hit call of the paper
Conditions: 48 h
[1] = library stock concentration: 1 mM
[2] = library stock concentration: 3.33 mM
[3] = library stock concentration: 10 mM
[4] = library stock concentration: 9 mM
[5] = library stock concentration: 80 uM
[6] = library stock concentration: 400 uM
[7] = library stock concentration: 2 mM

O=C(CCCC[C@@H]1SC[C@@H]2NC(=O)N[C@@H]21)NCCCC[C@H](NC(=O)CCN1C(=O)C=CC1=O)C(=O)O [3-(N-Maleimidopropionyl)-biocytin]
scaled lipid accumulation score [1]: ≤ 0

Cc1c(C(=O)Nc2ccc(N3CCC(N4CCOCC4)CC3)c(C#N)c2)cnn1-c1ccc(Cl)cc1
scaled lipid accumulation score [2]: 0.756 | scaled lipid accumulation score [3]: 0.699

C[N+]1(C)[C@@H]2C[C@@H](OC(=O)C(O)(c3cccs3)c3cccs3)C[C@H]1[C@@H]1O[C@@H]12 [Tiotropium Bromide hydrate]
scaled lipid accumulation score [2]: ≤ 0 | scaled lipid accumulation score [3]: ≤ 0

CCCCC[C@H]1C=C[C@@H]2[C@@H](CC=CCCCC(=O)O1)[C@@H](O)C[C@H]2O [Prostaglandin F2.alpha. 1,15-lactone]
scaled lipid accumulation score [1]: ≤ 0

CCCCC/C=C/C=C1/C=CC(=O)[C@@H]1CCCCCCC(=O)O [15-deoxy-.DELTA.12,14-Prostaglandin A1]
scaled lipid accumulation score [1]: ≤ 0

CC(C)C[C@H](NC(=O)CNC(=O)c1cc(Cl)ccc1Cl)B1OC(=O)CC(CC(=O)O)(C(=O)O)O1 (some centres not stated)
scaled lipid accumulation score [2]: ≤ 0 | scaled lipid accumulation score [3]: 0.118

OCC1OC(n2cnc3c(NC4CCCCC4)ncnc32)C(O)C1O (configuration not stated) [N6-Cyclohexyladenosine]
scaled lipid accumulation score [3]: 0.037

Cc1cccc(CCN2CCC(C(=O)c3ccc(NS(C)(=O)=O)cc3)CC2)n1 [E-4031 dihydrochloride]
scaled lipid accumulation score [3]: ≤ 0

Cc1cccc(CCN2CCC(C(=O)c3ccc(NS(C)(=O)=O)cc3)CC2)n1
scaled lipid accumulation score (library stock concentration: 9.9 mM): 0.011

Fc1ccc(Cl)cc1-c1nc(Nc2ccncc2)c2nccnc2n1
scaled lipid accumulation score [3]: ≤ -0.001

O=C1C=CC(=O)C2=C1C1c3ccccc3C2c2ccccc21
scaled lipid accumulation score [3]: 0.953 (active)

O=C1c2ccccc2C(=O)C1c1ccccc1 [Phenindione]
scaled lipid accumulation score: ≤ 0 | scaled lipid accumulation score [2]: ≤ 0 | scaled lipid accumulation score [4]: 0.014 | scaled lipid accumulation score [3]: ≤ 0

CCCCCC(O)C=CC1C2CC(CO2)C1CCCCCCC(=O)O (stereo not drawn) [9,11-methane-epoxy Prostaglandin F1.alpha.]
scaled lipid accumulation score [1]: 0.048

O=C(NC1CCN(CCCCC2(C(=O)NCC(F)(F)F)c3ccccc3-c3ccccc32)CC1)c1ccccc1-c1ccc(C(F)(F)F)cc1 [Lomitapide] [listing 1 of 2 here]
scaled lipid accumulation score [2]: 1.05 (active)

O=C(Nc1ccc2c(c1)CCN(Cc1ncn[nH]1)C2)c1ccccc1-c1ccc(C(F)(F)F)cc1
scaled lipid accumulation score [3]: ≤ 0

O=C(NC1CCN(CCCCC2(C(=O)NCC(F)(F)F)c3ccccc3-c3ccccc32)CC1)c1ccccc1-c1ccc(C(F)(F)F)cc1 [Lomitapide] [listing 2 of 2 here]
scaled lipid accumulation score [3]: ≤ 0

N[C@@H]1CCCN(c2c(/C=C3\SC(=O)NC3=O)cccc2-c2ccccc2)C1
scaled lipid accumulation score [5]: ≤ 0 | scaled lipid accumulation score [6]: ≤ 0 | scaled lipid accumulation score [7]: 0.016 | scaled lipid accumulation score [2]: 0.072 | scaled lipid accumulation score [3]: 0.072 and 0.486

CC(C)(C)c1cc(O)c(C(C)(C)C)cc1O [2,5-Ditertbutylhydroquinone]
scaled lipid accumulation score (library stock concentration: 22.5 mM): 0.463

O=C(O)/C=C\C(=O)O.O=C(O)/C=C\C(=O)O.c1cc(CN2CCCCC2)cc(OCCCNc2nc3ccccc3s2)c1 [Zolantidine dimaleate]
scaled lipid accumulation score [3]: 1.5 (active)

O=C(O)/C=C\C(=O)O.O=C(O)/C=C\C(=O)O.c1cc(CN2CCCCC2)cc(OCCCNc2nc3ccccc3s2)c1
scaled lipid accumulation score [3]: 1.03 (active)

CC(=O)OCC(=O)NCCCOc1cccc(CN2CCCCC2)c1 [Roxatidine Acetate HCl]
scaled lipid accumulation score: 0.032 | scaled lipid accumulation score [2]: ≤ 0 | scaled lipid accumulation score [3]: ≤ 0

CC(=O)OCC(=O)NCCCOc1cccc(CN2CCCCC2)c1 [Roxatidine acetate HCl]
scaled lipid accumulation score (library stock concentration: 5.7 mM): ≤ 0

CC(=O)OCC(=O)NCCCOc1cccc(CN2CCCCC2)c1
scaled lipid accumulation score [3]: ≤ 0

O=C(O)Cc1cccc(OCCCN(Cc2cccc(C(F)(F)F)c2Cl)CC(c2ccccc2)c2ccccc2)c1
scaled lipid accumulation score [2]: ≤ 0 | scaled lipid accumulation score [3]: 0.181

O=C(O)Cc1cccc(OCCCN(Cc2cccc(C(F)(F)F)c2Cl)CC(c2ccccc2)c2ccccc2)c1 [GW 3965 hydrochloride]
scaled lipid accumulation score [3]: ≤ -0.001

c1ccc2sc(N3CCN(Cc4ccc5c(c4)OCO5)CC3)nc2c1 [2-[1-(4-Piperonyl)piperazinyl]benzothiazole]
scaled lipid accumulation score [3]: ≤ 0

CCCCCCCCCCCCCCCCCC(=O)N[C@H]1CCOC1=O [N-octadecanoyl-L-Homoserine lactone]
scaled lipid accumulation score [1]: ≤ 0

CCCCN1C[C@H](O)[C@@H](O)[C@H](O)[C@H]1CO [Miglustat]
scaled lipid accumulation score (library stock concentration: 9.1 mM): ≤ 0

Nc1nc(Nc2ccccc2)nc2c1ncn2[C@@H]1O[C@H](CO)[C@@H](O)[C@H]1O
scaled lipid accumulation score [3]: ≤ 0

Cc1ccc(NC(=O)c2ccc(CN3CCN(C)CC3)cc2)cc1Nc1nccc(-c2cccnc2)n1 [Imatinib (STI571)] [listing 1 of 2 here]
scaled lipid accumulation score [2]: 0.133

CS(=O)(=O)O.Cc1ccc(NC(=O)c2ccc(CN3CCN(C)CC3)cc2)cc1Nc1nccc(-c2cccnc2)n1 [Imatinib Mesylate (STI571)]
scaled lipid accumulation score [3]: 1.1 (active)

Cc1cc(-c2ccc(CC(=O)Nc3ccc(-c4cccnc4)cc3)cc2)ccn1
scaled lipid accumulation score [2]: 0.089 | scaled lipid accumulation score [3]: 0.262

Cc1ccc(NC(=O)c2ccc(CN3CCN(C)CC3)cc2)cc1Nc1nccc(-c2cccnc2)n1 [Imatinib (STI571)] [listing 2 of 2 here]
scaled lipid accumulation score [3]: 0.92 (active)

Cc1ccc(NC(=O)c2ccc(CN3CCN(C)CC3)cc2)cc1Nc1nccc(-c2cccnc2)n1 [Imatinib Mesylate (STI571)]
scaled lipid accumulation score [2]: 0.259

Cc1ccc(NC(=O)c2ccc(CN3CCN(C)CC3)cc2)cc1Nc1nccc(-c2cccnc2)n1 [Imatinib]
scaled lipid accumulation score [5]: ≤ 0 | scaled lipid accumulation score [6]: ≤ 0 | scaled lipid accumulation score [7]: 0.049

CS(=O)(=O)O.Cc1ccc(NC(=O)c2ccc(CN3CCN(C)CC3)cc2)cc1Nc1nccc(-c2cccnc2)n1
scaled lipid accumulation score [3]: 1.08 (active)

CS(=O)(=O)O.Cc1ccc(NC(=O)c2ccc(CN3CCN(C)CC3)cc2)cc1Nc1nccc(-c2cccnc2)n1 [Imatinib]
scaled lipid accumulation score [3]: 0.969 (active)

Cc1ccc(NC(=O)c2ccc(CN3CCN(C)CC3)cc2)cc1Nc1nccc(-c2cccnc2)n1
scaled lipid accumulation score [6]: 0.022 | scaled lipid accumulation score [7]: ≤ -0.005 | scaled lipid accumulation score [3]: 0.628

CCCCC/C=C\C/C=C\C/C=C\CCCCCCC(=O)O [Dihomo-gamma-linolenic acid]
scaled lipid accumulation score [1]: ≤ -0.021

CCCCC/C=C\C/C=C\C/C=C\CCCCCCC(=O)O [Dihomo-.gamma.-Linolenic Acid]
scaled lipid accumulation score [1]: 0.003

CCCCC(CC)COC(=O)CC(C(=O)OCC(CC)CCCC)S(=O)(=O)O (configuration not stated)
scaled lipid accumulation score [3]: ≤ 0

CCCCC[C@H](O)/C=C/[C@H]1[C@H](O)CC(=O)[C@H]1C/C=C\CCCC(=O)OC(C)C [8-iso Prostaglandin E2 isopropyl ester]
scaled lipid accumulation score [1]: ≤ 0

CC/C=C\C/C=C\C/C=C\C/C=C\C/C=C\C/C=C\CCC(=O)O[C@H](COCCCCCCCCCCCCCCCC)COP(=O)([O-])OCC[N+](C)(C)C [Docosahexaenoyl PAF C-16]
scaled lipid accumulation score [1]: ≤ 0

CC/C=C\C/C=C\C/C=C\C/C=C\C/C=C\CCCC(=O)O[C@H](COCCCCCCCCCCCCCCCC)COP(=O)([O-])OCC[N+](C)(C)C [Eicosapentaenoyl PAF C-16]
scaled lipid accumulation score [1]: ≤ 0

COc1ccc(CCN(C)CCCC(C#N)(c2cc(OC)c(OC)c(OC)c2)C(C)C)cc1OC (configuration not stated)
scaled lipid accumulation score [3]: 0.616

CCCCC[C@H](O)/C=C/[C@@H]1[C@H]2C[C@@H](CCCCC(=O)O)O[C@H]2C[C@H]1O [6.alpha.-Prostaglandin I1]
scaled lipid accumulation score [1]: 0.002

C=CCc1ccc(O)c(-c2ccc(O)c(CC=C)c2)c1 [Honokiol]
scaled lipid accumulation score [2]: ≤ 0 | scaled lipid accumulation score [3]: 0.295

CCCCC[C@@H](O)/C=C/[C@H]1C(=O)C[C@H](O)[C@@H]1CCCCCCCO [Prostaglandin D1 Alcohol]
scaled lipid accumulation score [1]: ≤ 0

CC(=O)CCCCn1cnc2c1c(=O)n(C)c(=O)n2C
scaled lipid accumulation score [3]: ≤ 0

Nc1ncnc2c1C(=O)N(c1ccc([C@H]3CC[C@H](CC(=O)O)CC3)cc1)CCO2
scaled lipid accumulation score [2]: ≤ -0.009 | scaled lipid accumulation score [3]: ≤ 0

COc1ccc(CCC(C)NC2CC(C)(C)NC(C)(C)C2)cc1 (configuration not stated)
scaled lipid accumulation score [3]: 0.998 (active)

COc1ccc(CNCc2cccc3ccccc23)cc1
scaled lipid accumulation score [2]: 0.023 | scaled lipid accumulation score [3]: 0.491

CC(/C=C/c1cccc(Oc2ccc(F)cc2)c1)N(O)C(N)=O (configuration not stated)
scaled lipid accumulation score [3]: 0.544 and 0.071

C[C@@H]1C[C@H]2[C@@H]3CCC4=CC(=O)C=C[C@]4(C)[C@@]3(F)[C@@H](O)C[C@]2(C)[C@H]1C(=O)CO
scaled lipid accumulation score [3]: ≤ 0

Cc1cc(C)cc(OCC2CNC(=O)O2)c1 (configuration not stated) [Metaxalone]
scaled lipid accumulation score [4]: ≤ 0 | scaled lipid accumulation score [3]: ≤ -0.023

COc1ccc2nc3cc(Cl)ccc3c(Nc3cc(CN4CCCC4)c(O)c(CN4CCCC4)c3)c2n1
scaled lipid accumulation score [3]: 0.065

N=C(N)NC(=N)N1CCOCC1
scaled lipid accumulation score [3]: ≤ 0

N=C(N)NC(=N)N1CCOCC1 [Moroxydine HCl]
scaled lipid accumulation score [2]: 0.051 | scaled lipid accumulation score (library stock concentration: 9.6 mM): ≤ -0.006 | scaled lipid accumulation score [3]: ≤ 0

CCN(CC)CCCCNc1ncc2cc(-c3c(Cl)cccc3Cl)c(NC(=O)NC(C)(C)C)nc2n1 [listing 1 of 2 here]
scaled lipid accumulation score [3]: 1.41 (active)

CCN(CC)CCOc1ccc(Nc2ncc3cc(-c4c(Cl)cccc4Cl)c(=O)n(C)c3n2)cc1
scaled lipid accumulation score [3]: 0.416

CCN(CC)CCCCNc1ncc2cc(-c3c(Cl)cccc3Cl)c(NC(=O)NC(C)(C)C)nc2n1 [listing 2 of 2 here]
scaled lipid accumulation score [3]: 0.999 (active)

CSc1cccc(Nc2ncc3cc(-c4c(Cl)cccc4Cl)c(=O)n(C)c3n2)c1
scaled lipid accumulation score [2]: 0.68 | scaled lipid accumulation score [3]: 0.591
